Results reported in PubChem BioAssay (EPA / NIEHS).
Inconclusive results are not listed. Active and inactive are the calls of the source. How the source made its calls: active means hit-call score of the fitted dose curve at least 0.9, where 1 is the maximum; inconclusive means response in the unintended direction; inactive means score below 0.9.

The compounds below were run against Nuclear receptor subfamily 1 group I member 3 (Homo sapiens) (UniProt Q14994) (assay: ATG_CAR_TRANS: Attagene TRANS-FACTORIAL HepG2 Assay for human Constitutive Androstane Receptor (CAR) (AID 2282969;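 further: activators raise reporter mRNA above DMSO so AC50 marks induction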)). Settings: HepG2 Attagene TRANS-FACTORIAL CAR reporter.
Chain of Nuclear receptor subfamily 1 group I member 3 (Homo sapiens) (Q14994 whole entry, looked up): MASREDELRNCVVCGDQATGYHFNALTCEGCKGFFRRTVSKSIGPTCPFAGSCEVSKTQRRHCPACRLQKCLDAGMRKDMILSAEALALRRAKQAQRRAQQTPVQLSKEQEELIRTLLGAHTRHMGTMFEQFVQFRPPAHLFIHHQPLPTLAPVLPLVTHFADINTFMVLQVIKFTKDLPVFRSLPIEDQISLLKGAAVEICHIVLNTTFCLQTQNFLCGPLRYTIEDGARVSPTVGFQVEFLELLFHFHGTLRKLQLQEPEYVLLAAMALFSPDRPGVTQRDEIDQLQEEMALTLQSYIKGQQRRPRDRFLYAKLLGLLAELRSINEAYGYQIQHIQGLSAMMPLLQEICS
Procedure: ATG_TRANS is a cell-based, multiplexed-readout assay that uses HepG2, a human liver cell line, with measurements taken at 24 hours after chemical dosing in a 24-well plate.ATG_CAR_TRANS is one of 30 assay component(s) measured or calculated from the ATG_TRANS assay. It is designed to make measurements of mRNA induction, a form of inducible reporter, as detected with fluorescence intensity signals by Reverse transcription polymerase chain reaction (RT-PCR) and Capillary electrophoresis technology.Data from the assay component ATG_CAR_TRANS was analyzed into 1 assay endpoint. This assay endpoint, ATG_CAR_TRANS, was analyzed in the positive analysis fitting direction relative to DMSO as the negative control and baseline of activity. Using a type of inducible reporter, measures of mRNA for gain-of-signal activity can be used to understand the reporter gene at the transcription factor-level as they relate to the gene NR1I3. Furthermore, this assay endpoint can be referred to as a primary readout, because this assay has produced multiple assay endpoints where this one serves a reporter gene function. To generalize the intended target to other relatable targets, this assay endpoint is annotated to the nuclear receptor intended target family, where the subfamily is non-steroidal.
Human liver HepG2 cells are transiently transfected with multiple reporter transcription units (MRTUs) in 6-well plates using FuGene 6 reagent (Roche; 3 ml FuGene/1 mg DNA). The MRTU constructs are regulated by a cis-regulating element (promoter). […] A major difference between the CIS and TRANS system is that in CIS activities of endogenous TFs are measured, whereas the TRANS assay evaluates changes in activities of exogenous, chimeric NR-Gal4 proteins. […] At the end of 24 hour incubation, total RNA was isolated using TriZol reagent (Invitrogen). The isolated RNA is then reverse-transcribed using oligo(dT) primer and Mo-MLV reverse transcriptase (Invitrogen) with DNAse I (Ambion) treatment for 30 min. The one-tenth of the produced cDNA was amplified by PCR using Taq DNA polymerase (Invitrogen) and two reporter sequence-specific primers. The PCR products were fluorescently labeled by primer extension with 6-arboxyfluorescein (6-FAM) 5'-labeled reporter sequence-specific primer (2 min at 95 C, 20 s at 68 C and 10 min at 72 C) and these products were digested with 5U of HpaI (New England Biolabs) for 2h at 37 C. The fragments were purified using Qiaquick PCR columns (Qiagen), analyzed on an ABI 3130xL genetic analyzer (Applied Biosystems) with peak positions identified by using a set of X-rhodamine (ROX)-labeled MapMarker1000 molecular weight standards (BioVentures). The raw capillary electrophoresis data was processed using Attagraph software (Attagene).

Structure (SMILES) | outcome
Cc1ccc([N+](=O)[O-])cc1 | inactive
CNC(=O)Oc1cccc2c1OC(C)(C)C2 | inactive
CCCCC(CC)COC(=O)c1ccc(C(=O)OCC(CC)CCCC)c(C(=O)OCC(CC)CCCC)c1 (stereo not given) | inactive
CCOC(=O)[C@]1(c2ccccc2)Oc2ccccc2[C@@H]1N | inactive
C1=Cc2cccc3cccc1c23 | inactive
O=C1CCCO1 | inactive
CCCCCOC(=O)c1ccccc1C(=O)OCCCCC | inactive
Nc1ccc(Cl)cc1N | inactive
CC(C)(OOC(C)(C)c1ccccc1)c1ccccc1 | inactive
CCCCOC(=O)c1ccccc1C(=O)OCc1ccccc1 | inactive
Cc1ccc(N)cc1 | inactive
CCNS(=O)(=O)C(F)(F)C(F)(F)C(F)(F)C(F)(F)C(F)(F)C(F)(F)C(F)(F)C(F)(F)F | inactive
ClC1=C(Cl)[C@]2(Cl)[C@H]3[C@H]([C@@H]4C=C[C@H]3C4)[C@@]1(Cl)C2(Cl)Cl | inactive
Nc1ccc(Oc2ccc(N)cc2)cc1 | inactive
O=[N+]([O-])C(Br)(CO)CO | inactive
Cc1cc(N=Nc2ccccc2C)ccc1N | inactive
CCCSC(=O)N(CCC)CCC | inactive
Oc1ccccc1Cl | inactive

Structure (SMILES) | outcome
c1ccc2c(c1)oc1ccccc12 | inactive
c1ccc2c(c1)-c1cccc3cccc-2c13 | inactive
COC(=O)Nc1nc2ccccc2[nH]1 | inactive
Clc1ccc(C(c2ccc(Cl)cc2)C(Cl)Cl)cc1 | inactive
Nc1ccc(Cc2ccc(N)cc2)cc1 | inactive
CCC(C)c1ccc(O)cc1 (stereo not given) | inactive
Cc1cccc(N)c1N | inactive
CC(C)N(Cc1ccccc1)C(=O)C(C)(C)C | inactive
OCCCl | inactive
CC(C)(C)OOC(C)(C)CCC(C)(C)OOC(C)(C)C | inactive
N#CC(Br)Br | inactive
c1ccc(N=Nc2ccccc2)cc1 | inactive
Nc1ccc([N+](=O)[O-])cc1 | inactive
O=[N+]([O-])c1ccc(Oc2ccc(Cl)cc2Cl)cc1 | inactive
O=P(OCCCl)(OCCCl)OCCCl | inactive
OCCOCCO | inactive
CC(O)CCO (stereo not given) | inactive
